The list is not random: actives were taken first. Their share in the collection is about 14%.
Shiga toxin inh: inhibitors of Shiga toxin in Vero cells; actives 9.2% (n = 290,000); inhibition, % at 38.7 µM; Vero cells, Shiga toxin protein synthesis inhibition reporter; AID 2315; in the data active = inhibition mostly above about 28%, no sharp cut-off; inactive = mostly below about 43%
Giardia FBPA inh: inhibitors of Giardia lamblia fructose-1,6-bisphosphate aldolase. purified Giardia FBPA. Potency, µM (highest dose often 59.6 µM), hits mostly inhibitors. actives 0.71% (n = 290,000). AID 2451; also: nearly all actives have a fitted effect of over 55% in size
Target sequence (A8B2U2 whole entry, looked up): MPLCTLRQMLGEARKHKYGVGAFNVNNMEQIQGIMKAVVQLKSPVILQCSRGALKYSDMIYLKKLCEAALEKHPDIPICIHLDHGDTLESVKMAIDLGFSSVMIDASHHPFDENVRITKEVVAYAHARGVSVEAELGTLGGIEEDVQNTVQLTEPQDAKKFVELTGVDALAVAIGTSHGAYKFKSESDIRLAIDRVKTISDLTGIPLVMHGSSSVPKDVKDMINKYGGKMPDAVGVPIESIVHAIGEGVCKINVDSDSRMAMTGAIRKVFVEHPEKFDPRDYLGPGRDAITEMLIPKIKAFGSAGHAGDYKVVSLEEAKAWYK
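40 nM FBPA preincubated 10 min at RT with compound (up to 57.5 uM final), then substrate plus GAPDH/TPI/NAD/arsenate coupling and diaphorase/resazurin added. Fluorescence read after 20 min at RT, 525/598 nm.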
LmPK inhibitor: LmPK (Leishmania mexicana) enzyme inhibition. Q27686. Potency, µM (top dose mostly 57.5 µM), hits mostly inhibitors. purified LmPK, Kinase-Glo ATP luminescence, 1 h. actives 0.37% (n = 290,000)
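qHTS format; LmPK 0.1 nM; substrates PEP 0.5 mM and ADP 0.1 mM. One-hour room-temperature incubation, then coupled luciferase luminescence; 0.5 nM enzyme wells mark activation.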
NS1 function inh: blocks influenza NS1 protein function; actives 0.4% (n = 270,000); AID 2326; Potency, µM (doses to about 46.1 µM); calls by dose curve; also: actives are rising curves; nearly all actives have a fitted effect of over 50% in size
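Growth recovery, yeast-based: influenza A NS1 expressed in S. cerevisiae causes slow growth, and suppressors are detected by OD600. The parent strain without NS1 is used as positive control.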
Cycloheximide cs: counter-screen hit for Shiga toxin inhibitors, cycloheximide. cell reporter, cycloheximide protein synthesis inhibition counterscreen. actives 12% (n = 300,000). max response, %; in the data active = max response mostly above about 13%, no sharp cut-off; inactive = mostly below about 14%; also: read at 38.3 µM for the half of the compounds with a filed dose
Large screens that a line does not name were inactive. Unless noted, calls follow the shape of the dose curve; as a rule, active = well fitted curve in the direction sought with a large enough effect; inconclusive = small, poorly fitted or top-dose-only effect, or another doubt; inactive = no such curve, though single readings can be large; an effect the other way counts as inactive or inconclusive.

O=C(CSCCc1ccccn1)Nc1ccccn1	Cycloheximide cs 15
CCc1ccc(N2C(=O)NC(=O)/C(=C/c3cccn3CCOc3ccc(C)cc3)C2=O)cc1	Cycloheximide cs 13
O=C(CCCN1C(=O)/C(=C/c2ccc(F)cc2)SC1=S)NC1CCS(=O)(=O)C1 (stereo unspecified)	none
OCc1ccccc1OCCOc1ccc(Cl)c2cccnc12	Cycloheximide cs 27 (no result: NS1 function inh)
COc1ccc(NC(=O)CCNC(=O)c2ccco2)c(OC)c1	Cycloheximide cs 28
O=C(c1cc2c(s1)CCCCC2)N1CCN(c2ncccn2)CC1	none
Fc1ccc(CCNC(=S)Nc2ccc(F)cc2)cc1	Shiga toxin inh 47.0, Cycloheximide cs 36.0
O=C(c1noc2c1CCc1ccccc1-2)N1CCCc2ccccc21	Cycloheximide cs 21
Cc1ccc(C)c(NC(=O)c2cnn3ccccc23)c1	Cycloheximide cs 14.0
CC(C)(C)c1ccc(C(=O)NNC(=S)NC(=O)c2cccnc2)cc1	Shiga toxin inh 53, Cycloheximide cs 24
C=C(C)CNCCN	none (no result: Shiga toxin inh, Giardia FBPA inh, LmPK inhibitor, Cycloheximide cs)
COc1ccc(-c2cc(=Nc3ccccc3)c3cc(C)ccc3o2)cc1	Shiga toxin inh 97, Cycloheximide cs 86
Cc1ccsc1/C=N/N1CCN(c2ccccn2)CC1	Shiga toxin inh 55, Cycloheximide cs 31
O=c1[nH]cnc2cc(-c3ccc(Br)cc3)sc12	Shiga toxin inh 66
CC(C)CN(CC(C)C)C(=O)CN1C(=O)NC2(CCCc3ccccc32)C1=O (stereo unspecified)	none
COc1ccc(OC)c(Cc2nnc(CCC(=O)NC3CCCCCCC3)o2)c1	Shiga toxin inh 77, Cycloheximide cs 33
OB(O)c1csc2ccccc12	none (no result: Shiga toxin inh, LmPK inhibitor, NS1 function inh, Cycloheximide cs)
O=C(Nc1cccnc1Oc1ccc(Cl)cc1)c1cccc2ccccc12	none
CCN(CC)CCCCn1c(-c2ccccc2)nc2c(N(CCOC)CCOC)nc(C)nc21	none (no result: Shiga toxin inh, LmPK inhibitor, NS1 function inh, Cycloheximide cs)
CN1CCN(c2ncc3nc(-c4ccc(F)cc4)c(=O)n(C4CC4)c3n2)CC1	none (no result: Shiga toxin inh, LmPK inhibitor, NS1 function inh, Cycloheximide cs)
CCC/C(=N\NC(=O)c1ccco1)c1ccc(Cl)s1	Cycloheximide cs 22 (no result: Giardia FBPA inh)
CCCNc1sc(S(=O)(=O)CCC)nc1S(=O)(=O)c1ccc(C)cc1	none (no result: NS1 function inh)
Cc1nn(CC(=O)NCCCN2CCC(N3CCCCC3)CC2)c(=O)c2cc(-c3ccccc3)nn12	none
N#CCCn1c(=O)c(-c2cccs2)nc2cnc(Oc3cccc(Cl)c3)nc21	none (no result: Shiga toxin inh, LmPK inhibitor, NS1 function inh, Cycloheximide cs)
CCOC(=O)CN1C(=O)N[C@@H](c2ccccc2)[C@H](C(=O)OC)[C@H]1C	none (no result: Shiga toxin inh, NS1 function inh, Cycloheximide cs)
Cc1cc(C)n2cc(-c3ccc(Cl)cc3)c(C(=O)O)c2n1	Shiga toxin inh 50.9, Giardia FBPA inh inconclusive, Cycloheximide cs 22.3
S=C(NCCc1ccccc1)N/N=C/c1c(Cl)cccc1Cl	none
Cc1ccc(NC(=O)/C=C/c2ccc([N+](=O)[O-])s2)cc1	Shiga toxin inh active, Cycloheximide cs 25.6
COc1ccc(-c2noc(-c3ccccc3-c3ccccc3)n2)cc1	none
Cc1ccccc1CSc1nnc(NC(=O)C2COc3ccccc3O2)s1 (stereo unspecified)	Giardia FBPA inh inconclusive
O=C(NNC(=S)NC(=O)c1cccc([N+](=O)[O-])c1)c1ccc(Br)cc1	Giardia FBPA inh inconclusive
CCSc1ccc(-c2ccco2)nn1	Shiga toxin inh 85, Cycloheximide cs 48 (no result: NS1 function inh)
COc1ccccc1NC(=O)c1oc2ccc(C)cc2c1C	Cycloheximide cs 34
CCCCCc1nnc(NC(=O)CN2C(=O)C3CCCCC3C2=O)s1 (stereo unspecified)	none (no result: Giardia FBPA inh)
COC(=O)c1ccc(OS(=O)(=O)N(C)C)cc1	Shiga toxin inh 99, Cycloheximide cs 54 (no result: NS1 function inh)
CCOC(=O)c1cnc2c(C(=O)OCC)cnn2c1N	none
OCCC1CN(Cc2ccc3c(c2)CCO3)CCN1Cc1ccc(F)cc1 (stereo unspecified)	none
C[C@]12C=CC(=O)C=C1CC[C@@H]1[C@H]3C[C@@H](O)[C@](O)(C(=O)CO)[C@@]3(C)C[C@H](O)[C@]12F	none (no result: Shiga toxin inh, LmPK inhibitor, NS1 function inh, Cycloheximide cs)
C/C(=N\NC(=O)CC1(C)OCCO1)c1cccs1	none
O=C(c1cc2cc(F)ccc2[nH]1)N1CCC(Cc2ccccc2)CC1	none
O=[N+]([O-])c1cccc(-c2csc(CS(=O)(=O)Cc3ccco3)n2)c1	Cycloheximide cs 16
Cc1ccc(CNC(=O)CSCc2ccccc2)cc1	Shiga toxin inh 71, Cycloheximide cs 29
COC(=O)[C@H](C)NC(=O)c1cc2c(cn1)[nH]c1ccccc12	Cycloheximide cs 15.2
COCCN1C(=O)c2[nH]nc(-c3ccccc3O)c2C1c1ccc(OCc2ccccc2)c(OC)c1 (stereo unspecified)	none (no result: Giardia FBPA inh, LmPK inhibitor, NS1 function inh)
CCOC(=O)c1cc2sccc2n1CC(=O)OC	none
Cc1cc(/C=C2/NC(=O)N(c3ccccc3)C2=O)c(C)n1C(C)C	Shiga toxin inh 41, NS1 function inh inconclusive, Cycloheximide cs 40
Cc1ccc2c(COC(=O)c3ccccc3Br)cc(=O)oc2c1	Shiga toxin inh 98, Cycloheximide cs 34
C/C(=N\NC(=O)c1ccccc1F)c1cccc(NC(=O)c2ccc(C)cc2)c1	Shiga toxin inh 58.3, Cycloheximide cs 33.7
COc1cc(/C=C/c2ccc3cccc(O)c3n2)cc(OC)c1OC	Shiga toxin inh 62.6, Cycloheximide cs 33.3
Nc1ccc(-c2ncc(-c3ccccc3)o2)cc1	none
CCOc1ccc2cc(C(=O)c3ccccc3)c(=O)oc2c1	Shiga toxin inh active, Cycloheximide cs 33.3
Cc1ccc(/C=N/NC(=O)Cc2cccn2C)cc1	Shiga toxin inh 46, Cycloheximide cs 26
COC(=O)c1ccc(/C=C2/SC(=S)N(CCC(=O)NCCCN3CCOCC3)C2=O)cc1	none (no result: Giardia FBPA inh)
Cc1ccc2c(COC(=O)c3ccc(C)c(C)c3)cc(=O)oc2c1	none
C/C(=N\NC(=S)NCCc1ccccc1)c1cccs1	Cycloheximide cs 17.2
CCOc1ccc2nc(N3CCC(C(=O)N4CCC5(CC4)OCCO5)CC3)sc2c1	Cycloheximide cs 40.9
O=C(Nc1cccc(/C=C/c2ccccn2)c1)c1cc(Cl)ccn1	Shiga toxin inh 43.3, Cycloheximide cs 28.6
COc1cc2c(C#N)c(N3CCN(C)CC3)nc(N)c2c(N)n1	none
COc1ccc(-c2nc3cnc(Nc4cccc(OC)c4)nc3n(C)c2=O)cc1	none (no result: Shiga toxin inh, LmPK inhibitor, NS1 function inh, Cycloheximide cs)
CCn1c(SCC(=O)Nc2ccc3c(c2)OCCO3)nnc1-c1c[nH]c2ccccc12	Cycloheximide cs 12
CCOc1cc(/C=C2/SC(=S)NC2=O)ccc1OC(=O)c1ccco1	Cycloheximide cs 12 (no result: NS1 function inh)
N#C/C(=C\c1ccc[nH]1)C(=O)Nc1ccccc1Cl	Shiga toxin inh 61, Cycloheximide cs 33 (no result: Giardia FBPA inh)
COc1ccccc1-c1nc(-c2cccc(C)c2)no1	Shiga toxin inh 122, LmPK inhibitor inconclusive, Cycloheximide cs 46
CCOc1ccccc1-c1nnc2n1N=C(c1ccccc1OC)CS2	none (no result: LmPK inhibitor, NS1 function inh)
COc1ccccc1NC(=O)Nc1ccnn1C1CCN(C(=O)c2cccnc2)CC1	none (no result: Giardia FBPA inh)
CC(C)c1ccc(C(=O)CSc2ncn[nH]2)cc1	Shiga toxin inh 81.4, Giardia FBPA inh inconclusive, Cycloheximide cs 30.6
Oc1ccccc1N=Cc1sc2ccccc2c1Cl	Shiga toxin inh 29, Cycloheximide cs 40
C=Cc1ccc(Cn2c(C(=O)O)c(CNCc3ccccc3)c3ccc(C)cc32)cc1	none (no result: Giardia FBPA inh, LmPK inhibitor, NS1 function inh)
